Reference: the supplement of paper PMC3545927
Some of the results follow. No count for the full screen is at hand.

B1: HC1059 (peptide)
chain: CAVTSPLTTSAGNASASA
B2: HC2232 (peptide)
chain: CAEVVTSTEVAGNASASA
B3: HC498 (peptide)
chain: CALPCSFTTLAGNASASA
B4: HC1978 (peptide)
chain: CAETTTPCSGAGNASASA
B5: HC318 (peptide)
chain: CAGHRMAWDMAGNASASA
B6: HC942 (peptide)
chain: CATGLTHIDAAGNASASA
B7: HC2333 (peptide)
chain: CAERPCHRPSAGNASASA
B8: HC1152 (peptide)
chain: CAWICEVLSDAGNASASA
B9: HC290 (peptide)
chain: CARRHIDLLVAGNASASA
B10: HC2187 (peptide)
chain: CAEVFTSTWVAGNASASA
B11: FS-520 (peptide)
chain: CAYIERSPRSAGNASASA
B12: FS-409 (peptide)
chain: CADKSRSPRSAGNASASA
B13: HC1239 (peptide)
chain: CAGSQLPCEPAGNASASA
B14: HC1634 (peptide)
chain: CANWAVRTKLAGNASASA
B15: FS-1889 (peptide)
chain: CAREKRSISDAGNASASA
B16: FS-3147 (peptide)
chain: CARAPRSSSQAGNASASA
B17: FS-1850 (peptide)
chain: CAREKRAAEQAGNASASA
B18: FS-2908 (peptide)
chain: CAREARVVSDAGNASASA
B19: FS-2257 (peptide)
chain: CARFARMIEQAGNASASA
B20: FS-2915 (peptide)
chain: CAREKRRSADAGNASASA
B21: FS-2008 (peptide)
chain: CAREKRSNSQAGNASASA
B22: FS-1697 (peptide)
chain: CARERRGREQAGNASASA
B23: FS-2207 (peptide)
chain: CAREKRAKIKAGNASASA
B24: FS-2006 (peptide)
chain: CAREKKSNSPAGNASASA
B25: FS-2134 (peptide)
chain: CAREKRGGETAGNASASA
B26: HC1017 (peptide)
chain: CAQHLPYIEQAGNASASA
B27: HC2019 (peptide)
chain: CAVPCCSMSYAGNASASA
B28: HC1982 (peptide)
chain: CAEQTTPCSGAGNASASA
B29: HC492 (peptide)
chain: CASPLLLTTTAGNASASA
B30: HC2137 (peptide)
chain: CAESVVCCSMAGNASASA
B31: HC2452 (peptide)
chain: CAEEEVPCHRAGNASASA
B32: HC596 (peptide)
chain: CADAVILLMCAGNASASA
B33: FS-3218 (peptide)
chain: CAREKRLLYSAGNASASA
B34: FS-1852 (peptide)
chain: CAREKRSEYSAGNASASA
B35: FS-1535 (peptide)
chain: CAIEFRHKRKAGNASASA
B36: FS-1893 (peptide)
chain: CARGPRGKGKAGNASASA
B37: FS-1359 (peptide)
chain: CALLCRHKRKAGNASASA
B38: HC1439 (peptide)
chain: CATIMAKNEVAGNASASA
B39: HC1279 (peptide)
chain: CAMGGNITRVAGNASASA
B40: FS-151 (peptide)
chain: CAYGGRNRRVAGNASASA
B41: HC121 (peptide)
chain: CAEVVASTWVAGNASASA
B42: FS-38 (peptide)
chain: CAKFHRNRRVAGNASASA

Molecular target: furin, P09958
Experiment: furin cleavage Z-score vs untreated control; higher = more cleavage, active = 3.5 or more, inactive = 1 or less, 8 variable residues between constant flanks
Outline: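 Reactions of 0.01 ml ran for 7.5, 15 or 30 min in 50 mM HEPES pH 7.5 with CaCl2 and NaCl, at 1:10 enzyme:substrate. In them, purified furin acted on bead-held 8-mer peptides fused to a cDNA oligonucleotide. The cleavage Z-score was obtained by lowess-adjusting log sequencing counts of released DNA against furin-free reactions and scaling by median absolute deviation.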

Chain of furin, P09958 (P09958 whole entry): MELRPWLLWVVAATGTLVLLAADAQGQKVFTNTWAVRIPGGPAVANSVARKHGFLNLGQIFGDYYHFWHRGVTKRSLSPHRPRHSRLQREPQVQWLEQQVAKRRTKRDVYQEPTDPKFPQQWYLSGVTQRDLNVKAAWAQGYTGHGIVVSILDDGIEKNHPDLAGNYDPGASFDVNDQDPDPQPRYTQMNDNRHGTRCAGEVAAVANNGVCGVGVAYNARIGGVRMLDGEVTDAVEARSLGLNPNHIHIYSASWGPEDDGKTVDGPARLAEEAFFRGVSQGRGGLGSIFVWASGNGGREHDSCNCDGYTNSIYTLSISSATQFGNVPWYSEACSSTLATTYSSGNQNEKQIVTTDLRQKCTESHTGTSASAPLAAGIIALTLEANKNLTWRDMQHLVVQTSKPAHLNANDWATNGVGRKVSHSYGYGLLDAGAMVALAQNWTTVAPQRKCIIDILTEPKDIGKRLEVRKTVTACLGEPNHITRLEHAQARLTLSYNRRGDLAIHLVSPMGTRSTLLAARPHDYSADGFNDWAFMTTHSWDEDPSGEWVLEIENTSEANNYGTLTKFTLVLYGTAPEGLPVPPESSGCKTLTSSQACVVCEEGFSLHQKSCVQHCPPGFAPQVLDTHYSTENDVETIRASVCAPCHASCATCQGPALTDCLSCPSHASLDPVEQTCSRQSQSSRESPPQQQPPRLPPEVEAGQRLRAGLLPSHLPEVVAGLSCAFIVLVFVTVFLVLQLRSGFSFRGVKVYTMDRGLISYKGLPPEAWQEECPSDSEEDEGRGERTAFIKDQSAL

Row | Sequence | furin cleavage Z-score (7.5 min) | furin cleavage Z-score (15 min) | furin cleavage Z-score (30 min)
1 | B1 | -0.539 (inactive) | -0.0107 (inactive) | -0.218 (inactive)
2 | B2 | -0.0344 (inactive) | 0.123 (inactive) | -0.271 (inactive)
3 | B3 | 0.311 (inactive) | 0.0716 (inactive) | 0.261 (inactive)
4 | B4 | 0.473 (inactive) | 0.124 (inactive) | -0.446 (inactive)
5 | B5 | -0.464 (inactive) | -0.574 (inactive) | -0.169 (inactive)
6 | B6 | -0.972 (inactive) | -0.954 (inactive) | 0.105 (inactive)
7 | B7 | 1.21 | -1.94 (inactive) | 1.34
8 | B8 | 0.155 (inactive) | 0.346 (inactive) | 0.769 (inactive)
9 | B9 | 1.11 | 0.566 (inactive) | 1.2
10 | B10 | 0.575 (inactive) | -0.109 (inactive) | -0.829 (inactive)
11 | B11 | 1.05 | 2.95 | 3.61 (active)
12 | B12 | 6.8 (active) | 6.47 (active) | 6.46 (active)
13 | B13 | -0.324 (inactive) | -2.36 (inactive) | 0.573 (inactive)
14 | B14 | 1.9 | 0.613 (inactive) | -0.705 (inactive)
15 | B15 | 9.34 (active) | 11.3 (active) | 8.9 (active)
16 | B16 | 1.17 | 1.52 | 0.934 (inactive)
17 | B17 | 7.93 (active) | 9.37 (active) | 8.96 (active)
18 | B18 | -1.38 (inactive) | -0.98 (inactive) | -0.486 (inactive)
19 | B19 | 1.16 | 3.39 | 3.53 (active)
20 | B20 | 2.47 | 1.11 | 0.11 (inactive)
21 | B21 | 6.55 (active) | 8.6 (active) | 7.52 (active)

Row | Sequence | furin cleavage Z-score (7.5 min) | furin cleavage Z-score (15 min) | furin cleavage Z-score (30 min)
22 | B22 | 0.641 (inactive) | 1.84 | 1.15
23 | B23 | -1.38 (inactive) | 0.0659 (inactive) | 0.59 (inactive)
24 | B24 | -0.648 (inactive) | -0.595 (inactive) | -1.15 (inactive)
25 | B25 | -0.448 (inactive) | 0.845 (inactive) | 1.95
26 | B26 | -0.597 (inactive) | -0.486 (inactive) | -0.755 (inactive)
27 | B27 | -0.257 (inactive) | 0.638 (inactive) | 1.91
28 | B28 | -1.3 (inactive) | -0.293 (inactive) | 0.257 (inactive)
29 | B29 | -0.516 (inactive) | -0.474 (inactive) | -1.67 (inactive)
30 | B30 | -0.35 (inactive) | -0.242 (inactive) | -0.275 (inactive)
31 | B31 | -0.0801 (inactive) | -0.749 (inactive) | -0.159 (inactive)
32 | B32 | -0.491 (inactive) | 1.35 | 0.744 (inactive)
33 | B33 | -0.25 (inactive) | 0.302 (inactive) | -0.105 (inactive)
34 | B34 | 3.09 | 3.81 (active) | 3.2
35 | B35 | -1.35 (inactive) | 1.39 | 3.89 (active)
36 | B36 | -0.459 (inactive) | -0.333 (inactive) | -2.1 (inactive)
37 | B37 | 7.93 (active) | 9.24 (active) | 8.25 (active)
38 | B38 | 1.57 | 1.43 | 0.513 (inactive)
39 | B39 | -0.69 (inactive) | 2.32 | 0.434 (inactive)
40 | B40 | 2 | 3.67 (active) | 4.5 (active)
41 | B41 | 1.23 | 1.63 | -0.233 (inactive)
42 | B42 | 1.89 | 4.04 (active) | 2.3
